From PubChem
In the library only some 3.4% were active in any assay of this set; here they are far more common.
TEAD-YAP inh – TEAD-YAP interaction inhibition; HEK-TIYL cells, TEAD-Gal4/YAP UAS-luciferase luminescence; inhibition, % at 9.12 µM; actives 1.4% (n = 640,000); AID 1259422; in the data active means inhibition above about 32%;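 further: 0% = median of test compound wells and 100% = reference inhibitor wells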
MITF inh – inhibitors of human MITF; O75030; AlphaScreen MITF homodimerization, bead proximity signal; inhibition, % at 2.6 µM; actives 0.91% (n = 650,000); AID 1259374; in the data active means inhibition above about 50%;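 further: 0% = vehicle wells with protein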
FBW7 activator – human FBW7 E3 ligase activation, primary screen. Q969H0. AlphaScreen FBW7–phospho-cyclin E peptide binding, activator screen. normalized activity (activation), % at 26.1 µM. actives 0.13% (n = 650,000). AID 1259310; in the data active means normalized activity above about 1.9%;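 further: purified mutant Fbw7 with reduced substrate affinity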
Target sequence (Q969H0 whole entry, looked up): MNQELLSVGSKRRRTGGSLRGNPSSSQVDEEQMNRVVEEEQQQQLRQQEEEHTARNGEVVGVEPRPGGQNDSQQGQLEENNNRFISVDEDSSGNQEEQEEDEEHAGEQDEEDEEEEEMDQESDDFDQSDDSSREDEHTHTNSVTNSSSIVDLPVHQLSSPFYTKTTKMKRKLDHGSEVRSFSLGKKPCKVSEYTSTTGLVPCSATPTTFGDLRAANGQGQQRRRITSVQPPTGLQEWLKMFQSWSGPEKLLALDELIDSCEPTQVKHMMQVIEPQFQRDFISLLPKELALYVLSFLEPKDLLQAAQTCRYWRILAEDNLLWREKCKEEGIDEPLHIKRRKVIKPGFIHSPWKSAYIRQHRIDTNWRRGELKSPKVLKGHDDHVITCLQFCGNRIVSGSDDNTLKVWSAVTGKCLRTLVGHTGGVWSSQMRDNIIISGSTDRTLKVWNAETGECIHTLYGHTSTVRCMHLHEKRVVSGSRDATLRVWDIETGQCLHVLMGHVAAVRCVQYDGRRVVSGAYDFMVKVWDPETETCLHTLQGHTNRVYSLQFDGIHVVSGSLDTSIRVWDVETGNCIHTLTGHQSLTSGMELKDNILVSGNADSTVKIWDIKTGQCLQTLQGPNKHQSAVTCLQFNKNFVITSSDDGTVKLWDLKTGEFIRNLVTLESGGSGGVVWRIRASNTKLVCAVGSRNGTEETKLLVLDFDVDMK
GPR151 activ – activators of human GPR151 | PathHunter beta-arrestin GPR151 cells, luminescence | activation, % at 11.2 µM | AID 1508602 | Q8TDV0 | actives 1% (n = 650,000); in the data active means activation above about 4.9%;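 further: 0% = median of compound wells and 100% = cells with positive control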
Active calls of the source: *.

SMILES | TEAD-YAP inh | MITF inh | FBW7 activator | GPR151 activ
c1cnc(Nc2nc(Nc3ccc(N4CCOCC4)cc3)c3ncn(-c4ccsc4)c3n2)cn1 | 46.0* | -8.5 | -0.2 | 0.8
C=CCNCCCOc1ccc(Br)cc1Cl | -17.9 | 15.1 | -0.1 | -2.6
CC(=O)Nc1ccc2oc(-c3ccccc3F)nc2c1 | 1.0 | 9.0 | 0.4 | -0.6
CC(C)Oc1ccc(C(=O)Nc2cccc(F)c2)cc1 | 43.4* | 15.1 | 0.9 | -6.8
CCOC(=O)c1c(NC(=O)C2C3C=CC(C3)C2C(=O)O)sc2c1CC(C)CC2 (stereo not given) | 36.9* | -3.8 | -0.4 | -0.3
Cc1cc2nn(-c3ccccc3)nc2cc1NC(=O)C(C)C | 18.7 | 19.4 | 0.0 | -0.8
COc1cccc(CN2CCC(=O)N(Cc3ccc(F)cc3Cl)CC2)c1 | 5.4 | 10.8 | -0.1 | -1.0
CCCCCCNC(=O)c1ccc(CNC(=O)c2ccc(Br)cc2)cc1 | -3.4 | -1.1 | 0.0 | -1.7
N#CCSc1nc2ccccc2c(=O)n1CCCCCC(=O)N1CCOCC1 | 0.8 | 15.4 | -0.2 | 0.5
COc1ccc(Nc2c3c4c(cccc4[nH]c2=O)C(=O)c2ccccc2-3)cc1 | 54.6* | 3.2 | -0.1 | 0.6
Cc1cc(C)n2nc(SCC(=O)Nc3ccccc3C(C)(C)C)nc2n1 | -10.1 | 13.0 | 0.4 | -0.6
Cc1nonc1OCCCNc1ccc([N+](=O)[O-])cc1 | 17.1 | 4.0 | 0.9 | -1.3
O=C(COc1ccc(CO)cc1Br)Nc1ccccc1 | 54.6* | -7.1 | -0.1 | -2.1
O=C(c1cc(-c2cccnc2)nc2ccc(Cl)cc12)N1CCN(c2ncccn2)CC1 | 11.4 | 8.6 | 0.0 | -0.1
O=C(O)c1n[nH]c(C(=O)O)c1[N+](=O)[O-] | 14.6 | -0.2 | 0.3 | -1.8
O=C1CCCN1CCn1cnc2c(NCCN3CCOCC3)nc(-c3ccc(N4CCOCC4)nc3)nc21 | -14.2 | 0.7 | 0.1 | -0.1
Cc1cc(C)n(CC(O)CN(c2cccc([N+](=O)[O-])c2)S(=O)(=O)c2ccccc2)n1 (stereo not given) | -0.6 | 10.6 | 0.0 | 0.7
O=C(O)c1c(Cl)c2cc(Cl)ccc2[nH]c1=O | 6.5 | 4.7 | -0.1 | -2.0
Cc1nc(-c2ccc(NC(=O)c3ccccc3)cc2)cs1 | 50.7* | -7.0 | 0.0 | -9.9
CCOC(=O)c1ccccc1NC(=O)CN1CCN(Cc2nc3ccccc3[nH]2)CC1 | 4.5 | 0.4 | -0.3 | 0.1
Cc1cccc(CNc2ncnc3sc(C(=O)N(C)Cc4ccco4)c(C)c23)n1 | -13.0 | 13.2 | 0.0 | -0.1
COc1cccc2sc(Nc3nnc(-c4ccccc4)o3)nc12 | 12.3 | 1.5 | -0.1 | -3.6
N#C/C(=C\c1cccc(Cl)c1Cl)c1nn(CCO)c(N)c1C#N | 49.1* | 8.8 | -0.3 | 1.4
Cc1ccccc1NC(=O)CSC1=C(C#N)C(c2ccco2)C2=C(CCCC2=O)N1 (stereo not given) | 45.0* | 12.5 | 0.1 | 0.3
Cc1ccc(-c2nc3ccccc3s2)cc1NC(=O)c1cccc(I)c1 | 2.2 | 7.8 | -0.1 | 1.4
SMILES | TEAD-YAP inh | MITF inh | FBW7 activator | GPR151 activ
COc1ccc(N(CC(=O)c2ccc(C3CCCCC3)cc2)C2=NCCCCC2)c(OC)c1 | 55.1* | -2.3 | -0.3 | 1.8
CN1CCN(C(c2ccccn2)c2ccc3cccnc3c2O)CC1 (stereo not given) | 14.9 | 89.7* | -0.2 | -0.1
COC(=O)c1ccc(-n2c(C)cc(C=C(C#N)C#N)c2C)cc1 | -12.0 | -4.3 | -0.2 | 2.2
Cc1cccc(-n2ncc3c(Nc4cc(C)ccc4C)ncnc32)c1 | 44.7* | -5.2 | 0.1 | -1.6
COc1cc(C2NC(=O)c3c(sc4c3CCN(C)C4)N2)ccc1O (stereo not given) | 15.8 | 2.7 | -0.1 | -0.1
CN1CCN(C(=S)C(=O)NCc2ccc3c(c2)OCO3)CC1 | 5.2 | -5.5 | -0.1 | 1.5
CCOc1ccccc1NC(=O)C(=O)N/N=C/c1cccc(OC)c1O | 79.2* | 23.1 | -1.6 | 1.6
O=C1ON=C(c2ccccc2)/C1=C\c1ccccc1OCc1ccc(Cl)cc1 | -37.7 | 67.5* | -0.1 | 1.1
O=C(Nc1cc(Sc2ccc(Cl)cc2)cc([N+](=O)[O-])c1)c1cc(F)c(F)cc1Cl | 0.4 | -6.0 | 0.1 | 1.5
COc1cccc(/C=N/NC(=O)C2COc3ccccc3O2)c1O (stereo not given) | 7.3 | 68.8* | -1.2 | -0.2
COc1ccc2ccccc2c1C(=O)/C=C/c1cccnc1 | 84.7* | 19.9 | 0.6 | -1.5
CC(=O)Oc1ccc(/C=N/Nc2cc(N3CCCC3)nc(N3CCCC3)n2)cc1 | 3.8 | 2.7 | 0.3 | -1.0
N#CC1=C(N)N(c2ccccc2)S(=O)(=O)c2cc([N+](=O)[O-])ccc21 | 56.1* | 14.0 | 0.0 | -1.3
Fc1ccc(-c2cnn3c(NCCc4cccnc4)ccnc23)cc1Cl | -61.7 | -11.3 | -0.5 | 0.5
Cc1nc2sc(-c3ccccc3)cc2c2nnc(-c3ccccc3)n12 | 90.8* | 1.4 | 0.1 | -0.1
O=C(N/N=C/c1c(O)ccc2ccccc12)c1ccc[n+](CCO)c1 | -5.3 | 89.5* | -0.9 | 0.6
CCN(CCN(C)C)c1ncnc2c1cnn2-c1ccc(Cl)cc1 | 50.0* | 5.0 | -0.2 | -1.4
CCOc1ccccc1Nc1c(-c2ccccc2)c(=O)c1=O | -7.5 | -0.8 | 0.5 | -0.8
CC(=O)Nc1ccc(Nc2nc(Nc3ccccn3)nc3c2ncn3-c2ccsc2)cc1 | 44.5* | -3.4 | 0.0 | -1.4
CC(C)c1ccccc1C=NCC(=O)O | 10.6 | 12.8 | 2.2* | -1.0
COc1ccc(-c2nnc(Sc3ccc([N+](=O)[O-])cn3)n2-c2ccccc2)cc1OC | 55.4* | 14.7 | 0.0 | -1.8
O=C(CN1C(=O)c2ccccc2C1=O)Nc1ccccc1N1CCOCC1 | 7.4 | 13.3 | 0.3 | -0.5
O=C(CCCCn1c(=O)c2ccccc2n(Cc2ccccc2)c1=O)NCc1cccs1 | 37.6* | 0.2 | -0.2 | 0.4
O=C(O)c1ccc([C@@H]2Nc3ccc(F)cc3[C@@H]3C=CC[C@@H]32)cc1 | 3.7 | 65.5* | -1.0 | -0.7
CC(C)Nc1c2ccccc2nc2ccccc12 | 73.5* | -5.2 | 0.3 | 0.9
SMILES | TEAD-YAP inh | MITF inh | FBW7 activator | GPR151 activ
CC(=O)C(C)Oc1ccc2c3c(c(=O)oc2c1)CCC3 (stereo not given) | -19.6 | 9.6 | 0.0 | 1.0
Fc1ccc(N=c2oc3ccccc3cc2-c2nc3ccccc3[nH]2)cc1 | -40.5 | 2.5 | -0.1 | -4.4
CCCOc1ccc(/C(O)=C2\C(=O)C(=O)N(CCCN(C)C)C2c2ccc(OC)c(OC)c2)c(C)c1 (stereo not given) | 32.8* | 15.4 | 0.3 | -1.8
c1ccc(-c2nc(NC3CCCCC3)cc(-c3ccncc3)n2)nc1 | 35.7* | 0.9 | -0.7 | -1.3
COC(=O)C(Sc1c(O)cc(C)oc1=O)(C(F)(F)F)C(F)(F)F | -9.9 | 5.4 | -1.3 | -0.2
COc1cc(C2C3=C(CCCC3=O)Nc3ccc4ncccc4c32)ccc1OC(C)=O (stereo not given) | 54.4* | 17.3 | 0.0 | 1.2
N#CC1=C(SCC(=O)Nc2ccccc2)NC(=O)CC1c1ccc(O)cc1 (stereo not given) | 31.3 | 19.4 | 0.8 | 1.3
Cc1noc(C)c1-c1nccc(N)n1 | -10.2 | 4.7 | 0.1 | 2.1
O=C1/C(=C/c2cccnc2)SC(=S)N1Cc1cccnc1 | 32.9* | 24.6 | 0.1 | 3.6
Cc1cc(NCCCN(C)C)n2c(nc3ccccc32)c1C#N | 50.4* | 14.0 | 0.1 | -1.2
